Experimental data: PubChem BioAssay AID720724 (Broad Institute, 2013)
Measured potencies and affinities stand elsewhere. The source made the active and inactive calls.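 How the source made its calls: active means signal falls with a fitted half-maximal dose at most twice the top dose, in every run; inconclusive means steady partial drop, poor fit, or runs disagree; inactive means flat, rising or too weak in every run.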

Experiment: inhibitors of control Renilla luciferase reporter, dose response, counter-screen for Shn3 3'UTR targeting project, Clone20-Shn3RL cells, dual-Glo, cherry-pick, set 2 (AID 720724)
Conditions: renilla luciferase luminescence, 24 h; series mostly up to 35 µM; activity change, negative = inhibition: at the top concentration

Compound	activity change, negative = inhibition
O=C(NCCc1ccccc1)c1ccc2c(c1)OCCCO2	-25% (inactive)
CNc1ccccc1C(C)(C)c1cc(-c2cccc(OC)c2)no1	-40% (inactive)
CC(C)Cn1c(N)c(C(=O)COC(=O)C2Cc3ccccc3CN2S(C)(=O)=O)c(=O)n(C)c1=O (centres undefined)	-46.7% (inactive)
CCc1ccccc1NC(=O)COC(=O)c1c(C)nsc1NC	-32.5% (inactive)
Cc1ccc(NC(=O)c2cc(S(=O)(=O)NCCC3=CCCCC3)ccc2F)cc1F	-40% (inactive)
CCOC(=O)c1cn(CC(=O)Nc2cccc(Cl)c2C)nn1	-30% (inactive)
O=C(Nc1ccc(Cl)cc1)c1cc(S(=O)(=O)N2CCOCC2)cs1	-32.5% (inactive)
Cc1nc(SCC(=O)Nc2nc3ccccc3s2)c(C#N)c(C)c1C	-12.5% (inactive)
COc1ccc(OCc2cccc(C(=O)O)c2)cc1	-29.2% (inactive)
Fc1ccc(-n2nnnc2-c2cnc(-c3cccs3)nc2C(F)(F)F)cc1	-25% (inactive)
CCOC(=O)C1CCCN(S(=O)(=O)c2ccc(S(=O)(=O)N3CCCC3)cc2)C1 (centres undefined)	-42.5% (inactive)
CCOc1ccc(N(C)S(=O)(=O)c2cc(-c3cc(C)no3)ccc2C(C)C)cc1	-20% (inactive)
CC(=O)Nc1ccc(OCC(=O)Nc2ccc(Cl)c(S(=O)(=O)N3CCOCC3)c2)cc1	-40% (inactive)
CC(Oc1ccc(F)cc1)C(=O)N(CCC1=CCCCC1)c1c(N)n(Cc2ccccc2)c(=O)[nH]c1=O (centres undefined)	25% (inactive)
O=C(c1cc(COc2ccc3ncccc3c2)on1)N1CCCCCC1	-12.5% (inactive)
COc1ccc(CNC(=O)C(C)n2ccc3cc(S(=O)(=O)N4CCCCCC4)ccc32)cc1 (centres undefined)	62.5% (inactive)
O=C(COC(=O)c1n[nH]c2ccccc12)Nc1ccc(S(=O)(=O)N2CCCC2)cc1	20% (inactive)

Compound	activity change, negative = inhibition
Cc1ccc(CNC(=O)c2cc3c(C)nc4ccccc4c3o2)cc1	-22.5% (inactive)
Cc1cc(S(=O)(=O)NCc2ccncc2)c(C)cc1Br	25% (inactive)
Cn1c(=O)c2c(nc(NCc3ccco3)n2CCc2ccccc2)n(C)c1=O	-28.3% (inactive)
Cc1ccc(-c2cn3cc(C)ccc3n2)cc1	-12.5% (inactive)
CC(C)CCOc1cccc(OCC(=O)Nc2ccncc2)c1	-30% (inactive)
CC1Cc2cc(S(=O)(=O)N3CCN(c4ccc(Cl)cc4)CC3)ccc2N1C(=O)C1CC1 (centres undefined)	25% (inactive)
c1ccc(-c2noc(-c3ccc4ccccc4c3)n2)nc1	-20% (inactive)
O=C(c1n[nH]c(=O)c2ccccc12)N1CCN(C2c3ccccc3-c3ccccc32)CC1	-29.2% (inactive)
CCSc1nnc(NC(=O)c2nc(S(=O)(=O)Cc3ccc(F)cc3)ncc2Cl)s1	-25% (inactive)
CCN(CC)c1ccc(NC(=O)CN2C(=O)CSc3ncccc32)c(C)c1	-30% (inactive)
Cc1c(C)c2ccc(OCC(=O)Nc3ccccn3)c(C)c2oc1=O	-12.5% (inactive)
COc1ccccc1NS(=O)(=O)c1cc(NC(=O)c2ccc(Cl)nc2)ccc1Cl	-30% (inactive)
Cc1cccc(CSc2cccc3cccnc23)c1	33.3% (inactive)
COc1ccccc1NC(=O)Cn1cc(C(=O)C2CC2)c2ccccc21	-20% (inactive)
COc1cc(NC(=O)c2cccc3c(-c4cccnc4)coc23)cc(OC)c1OC	-20% (inactive)
CCOC(=O)c1oc2ccc(S(=O)(=O)n3nc(-c4ccc(OC)cc4)cc3N)cc2c1C	2.5% (inactive)
CCN(CC)S(=O)(=O)c1ccc(S(=O)(=O)Nc2c(C)nn(C)c2C)cc1	-30% (inactive)
